PMC4336329 (PLoS ONE, 2015)
Out of some 310,000 compounds screened, about 14,000 (4.5%) showed an effect of 50% or more. Effects have a minus sign here. Shown is part of a subset that was picked to be rich in strong results.

What follows are molecules tested against human ether-à-go-go-related gene (hERG) potassium channel (human, UniProt Q12809) (assay: primary screen, population patch clamp on CHO cells stably expressing hERG; higher = less effect of the substance).
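Note: peak tail current of the secondary pulse compared with the same well before compound.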

Chain of human ether-à-go-go-related gene (hERG) potassium channel (Q12809 whole entry, looked up): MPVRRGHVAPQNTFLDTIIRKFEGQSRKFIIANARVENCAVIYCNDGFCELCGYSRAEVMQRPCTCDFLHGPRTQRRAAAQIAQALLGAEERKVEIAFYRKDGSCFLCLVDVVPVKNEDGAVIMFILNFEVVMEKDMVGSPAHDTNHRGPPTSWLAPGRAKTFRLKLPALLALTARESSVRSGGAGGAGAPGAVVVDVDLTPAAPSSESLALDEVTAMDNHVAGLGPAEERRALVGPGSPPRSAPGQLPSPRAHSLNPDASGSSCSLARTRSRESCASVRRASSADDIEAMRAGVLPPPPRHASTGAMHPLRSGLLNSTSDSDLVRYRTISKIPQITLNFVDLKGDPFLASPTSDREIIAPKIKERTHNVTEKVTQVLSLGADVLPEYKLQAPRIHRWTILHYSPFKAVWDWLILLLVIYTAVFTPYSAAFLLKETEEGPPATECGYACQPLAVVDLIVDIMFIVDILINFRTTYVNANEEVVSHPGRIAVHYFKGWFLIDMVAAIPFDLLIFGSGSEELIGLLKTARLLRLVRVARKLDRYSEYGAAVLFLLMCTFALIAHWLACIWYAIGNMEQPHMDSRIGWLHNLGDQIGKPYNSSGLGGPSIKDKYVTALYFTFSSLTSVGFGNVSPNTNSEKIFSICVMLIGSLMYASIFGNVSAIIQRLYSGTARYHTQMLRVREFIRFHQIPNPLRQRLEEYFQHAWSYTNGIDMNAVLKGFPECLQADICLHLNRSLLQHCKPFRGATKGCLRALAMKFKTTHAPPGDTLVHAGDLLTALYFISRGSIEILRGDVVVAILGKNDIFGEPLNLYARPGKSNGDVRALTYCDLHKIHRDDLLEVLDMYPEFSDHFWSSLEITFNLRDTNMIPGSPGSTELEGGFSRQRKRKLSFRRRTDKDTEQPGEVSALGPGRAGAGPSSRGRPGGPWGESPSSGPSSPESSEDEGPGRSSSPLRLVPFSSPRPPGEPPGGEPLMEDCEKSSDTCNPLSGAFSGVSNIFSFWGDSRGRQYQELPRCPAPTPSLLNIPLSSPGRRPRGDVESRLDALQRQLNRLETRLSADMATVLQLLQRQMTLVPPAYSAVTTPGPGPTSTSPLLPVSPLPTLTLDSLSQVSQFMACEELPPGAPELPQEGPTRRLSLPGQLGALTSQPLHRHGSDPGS

Row | SMILES | hERG current change (%, negative = inhibition) at 10uM
1 | COc1cc(/C=N/N2CCCCC2)cc([N+](=O)[O-])c1O | 20.8%
2 | Cc1onc(-c2c(F)cccc2Cl)c1C(=O)N1CCCc2ccccc21 | -21.5%
3 | Cc1nn(Cc2ccc(Cl)cc2)c(C)c1NC(=O)CCCn1nc([N+](=O)[O-])c(Cl)c1C | -64%
4 | COCCN1C(=O)CC(NNC(=O)c2ccc(S(=O)(=O)N3CCCC3)cc2)C1=O (stereo not drawn) | 10%
5 | COc1ccc(CN2CCN(Cc3ccon3)CC2CCO)c(C)c1C (stereo not drawn) | -37.3%
6 | COc1ccc(C(CNC(=O)COc2ccc(F)cc2Br)N2CCCC2)cc1 (stereo not drawn) | -64.5%
7 | CCOC(=O)C1CCN(C(=O)COC(=O)CSc2ccc([N+](=O)[O-])cc2)CC1 | -39.5%
8 | COc1cc2c(c(OC)c1OC)-c1c(cc3c(c1O)OCO3)C[C@@H](C)[C@@H](C)C2 | 0.26%
9 | CC1SCC(NC(=O)c2ccc(Cl)cc2)CS1 (stereo not drawn) | -0.992%
10 | Cn1cc(CNCCCn2ncc3ccccc32)c(-c2ccccc2F)n1 | -36.3%
11 | Cc1cnc(CN(C)Cc2c(C(=O)N3CCc4ccccc4C3)nc3ccc(Cl)cn23)[nH]1 | -62.6%
12 | CCOC(=O)Nc1ccc2nc3n(c(=O)c2c1)CCCCC3 | 7.45%
13 | CCc1cccc(NC(=O)CCSCCC(=O)Nc2cccc(CC)c2)c1 | -9.75%
14 | CC1=C(C(=O)OCC(Cl)(Cl)Cl)N2C(=O)C(NC(=O)Cc3ccccc3)C2SC1 (stereo not drawn) | 15.5%
15 | O=C(Cc1ccc(Cl)c(Cl)c1)N/N=C/c1cccnc1 | -40%
16 | O=C(CN1CCCCCC1)Nc1ccc(Cl)cn1 | 1.45%
17 | NC(=O)C1CCN(C(=O)COc2ccc3ccccc3c2)CC1 | 18.2%
18 | O=C(O)CC1(CC(=O)NCc2ccc(Cl)cc2)CCCCC1 | 8.75%
19 | CCCCC(=O)N1C/C=C\[C@H](c2ccc(OC)cc2)N(Cc2ccc(F)cc2)C(=O)[C@@H]1C | -68.6%
20 | CC(NC(=O)c1ccco1)c1nc(-c2ccccc2Cl)no1 (stereo not drawn) | 3.9%
21 | COc1ccc(C(=O)N2CCN(c3ncccn3)CC2)cc1[N+](=O)[O-] | -2.35%
22 | O=C(c1ccco1)N1CCN(c2ncnc3c2[nH]c2ccc(Cl)cc23)CC1 | -65.2%
23 | Cc1cc(Cl)ccc1C(=O)C1CCCN(C2CCSCC2)C1 (stereo not drawn) | -74.3%
24 | COc1cccc2sc(N(CCCN(C)C)C(=O)COc3ccc(Cl)cc3)nc12.Cl | -80.2%

Row | SMILES | hERG current change (%, negative = inhibition) at 10uM
25 | C=CCN(CC(=O)NCc1ccc(OC)cc1)C(=O)c1csnn1 | -16.7%
26 | C=CCNC(=O)/C(=C\c1ccc2c(c1)OCO2)NC(=O)c1ccc(Br)cc1 | -30%
27 | O=C(c1ccc([N+](=O)[O-])s1)N1CCN(c2ccc(C(F)(F)F)cn2)CC1 | -67.5%
28 | COc1ccc(CN2CCN(C(=O)c3cccs3)CC2)cc1Br | -24.4%
29 | Cc1ccc(-c2nnc3sc(-c4ccncc4)nn23)cc1 | -41.4%
30 | O=C(c1ccco1)N1N=C(c2ccc(Br)cc2)CC1c1ccco1 (stereo not drawn) | 18.5%
31 | Fc1ccc(N2CCN(Cc3nnc(-c4ccccc4)o3)CC2)cc1 | -11.9%
32 | CC(=O)N1CCN(CC(=O)Nc2cc([N+](=O)[O-])ccc2Cl)CC1 | 15.5%
33 | COc1ccc2[nH]c(=O)c(CN(CCCN3CCOCC3)C(=O)NCc3ccccc3)cc2c1 | 8.39%
34 | O=c1[nH]cccc1-c1nc2cc(Cl)ccc2n1Cc1ccccc1 | -12%
35 | Cc1ccc(S(=O)(=O)N2CCCOC2CNC(=O)C(=O)NCc2ccc3c(c2)OCO3)cc1 (stereo not drawn) | -13.4%
36 | O=C(CN1CCN(C(=O)C2CCCO2)CC1)Nc1ccc(Br)cc1 (stereo not drawn) | -70%
37 | OC(COc1ccccc1)CN1CCN(c2ncccn2)CC1 (stereo not drawn) | -22.9%
38 | O=C(NCc1ccc(OC(F)(F)F)cc1)C1CC2Cn3c(nc4ccccc43)C2N1Cc1ccccc1 (stereo not drawn) | -62.1%
39 | CCn1c(CSc2nc3ccccc3s2)nnc1SCC(=O)c1ccc2c(c1)OCCO2 | -10.5%
40 | Cl.Fc1ccc(C(OCCN2CCCC2)c2ccc(F)cc2)cc1 | -71.3%
41 | CCC(=O)Nc1cccc(-c2nc3ccc(C)cc3o2)c1 | -13.4%
42 | CCOC(=O)C1CCCN(C/C=C/c2ccccc2)C1 (stereo not drawn) | -24.5%
43 | O=C(Nc1cccnc1Oc1ccc(Cl)cc1)c1cccc2ccccc12 | 3.61%
44 | CCOc1cccc2sc(N(CCN(C)C)C(=O)c3ccc(Br)s3)nc12.Cl | -30.3%
45 | O=S(=O)(NCc1ccc2c(c1)OCO2)c1cccc(S(=O)(=O)N2CCOCC2)c1 | 10.6%
46 | Nc1nc2n(n1)C(c1cccs1)CC(c1ccc(F)cc1)N2 (stereo not drawn) | -33.9%
47 | CCCn1c(N)c(N2CCCCC2)c(=O)n(CC(=O)Nc2ccccc2C)c1=O | 14.6%
48 | CCN1C(=O)[C@H]2[C@@H](c3ccc(OC)cc3)N3C(=O)CN(CCOC)C(=O)[C@@]3(C)[C@H]2C1=O | -2.75%
